The record followed here is PubChem BioAssay (NCI).

What all share (assay): NCI-60 one-dose screen, 48 h (100 = growth as untreated, 0 = no growth, -100 = all killed)
Settings in all cases: 10 µM unless noted

Test [1] has as its system SR leukemia.
For test [2], the system named is RPMI-8226 leukemia.
For test [3], the system named is OVCAR-8 ovarian.
Test [4] relates to OVCAR-5 ovarian.
Test [5] relates to SK-OV-3 ovarian.
For test [6], the system named is IGROV1 ovarian.
Test [7] deals with OVCAR-3 ovarian.
Test [8] relates to HS 578T breast.
The subject of test [9] is NCI/ADR-RES ovarian.
Test [10] relates to OVCAR-4 ovarian.

The structures appear in SMILES notation. About 83,000 compounds went through this panel and 20% of them were active in at least one assay; those are over-represented in the sample as a whole.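 In brief: 96-well plates, 48 h treatment, single concentration, percent growth endpoint.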 Values without a mark were called inactive. The source made the active and inactive calls. How the source made its calls: active means growth percent below 10; inactive means the rest.

On to `Cc1cc(Nc2ccc(F)cc2)nc(N2CCN(c3ccnc4cc(Cl)ccc34)CC2)n1`, for which the growth in test [1] was 2.7% (active); in test [2], 12.5%; in [3] it was 31.9%; in test [4], 8.2% (active); in [5] it was 46.8%; in test [6], 31.6%. The growth in test [7] is 24.1%; in test [8], 39.3%; in [9], 13.5%.
Consider `Cn1c2c(c3ccc(Cl)cc31)-n1cccc1C2=O`, for which the growth in [1] is 67.1%; in [2], 88.3%; in test [3] it was 83.5%; in test [4] it was 103%; in test [5], 102%; in test [6], 69.9%. For the same compound, the figures for the growth in test [7], in test [8] and in test [9] were 104%, 104% and 99.7%, respectively.
Turning to `CCOc1ccc(NC(=O)c2ccccc2-c2ccccc2C(=O)O)cc1`, the growth in [1] is 89.7%; in test [2] it was 101%; in [3], 111%; in [4], 98.6%; in test [5], 109%; in test [6], 110%. The growth in [7] is 110%; in test [8] it was 103%; in test [9], 108%.
For the compound `Cn1cc(-c2csc(-c3cn(C(=O)OC(C)(C)C)c4ccc(Br)cc34)n2)c2cccnc21`, the growth in test [1] is 58%; in test [2], 84.5%; in test [3], 70.7%; in [4], 95.5%; in test [5], 98.7%; in test [6] it was 93.2%. The growth in test [7] is 98.3%; in [8], 94.7%; in test [9], 82.5%.
Consider `CC(=O)O[C@H]1CC[C@@]2(C)[C@@H](CC[C@@H]3[C@@H]2CC(=O)[C@@]2(C)[C@H]3C[C@@H](C3CCCC3=O)[C@@H]2C(C)=O)C1` (stereo partly drawn), for which the growth is 87.9% in test [1]; 91.2% in [2]; 98.9% in test [3]; 107% in test [4]; 107% in test [5]; 98.1% in test [6]. The growth in [7] was 115%; in test [8] it was 108%; in test [9], 104%.
On to `O=C(N/N=C\c1ccccc1O)C1CC1`, for which the growth in test [1] is 104%; in [2], 107%; in test [3], 93.5%; in [4] it was 117%; in [5], 101%; in test [6], 95%. Also, the growth in test [7] was 102%; in test [8], 115%; in [9], 92.8%.
Turning to `O=C1NC(=Nc2ccc(S(=O)(=O)Nc3nccs3)cc2)S/C1=C\c1coc2ccccc2c1=O`, the growth is 88.9% in test [1]; 101% in test [2]; 121% in test [4]; 102% in test [10]; 91.5% in test [5]; 98.1% in test [6]. Also, the growth is 90.8% in test [8] and 106% in test [9].
On to `COc1cc(-c2cc(-c3nc4ccccc4[nH]3)[nH]n2)cc(OC)c1OC`, for which the growth in [1] was 11.1%; in test [2], -24.9% (active); in [4], 93.9%; in test [10], 44.3%; in test [5], 42.4%; in test [6], 47.4%. Besides, the growth was 33.8% in test [7] and 36.2% in test [9].
As to `C#Cc1cc2c(N)c(C(=O)c3cc(OC)c(OC)c(OC)c3)[nH]c2cc1OC`, the growth in test [1] is 7.33% (active); in [2], 26.7%; in test [3], 47.8%; in test [4], 37.5%; in test [5] it was 28.8%; in [6], 32.6%. Moreover, the growth in test [7] is 0.789% (active); in test [8] it was 1.91% (active); in test [9], 21.9%.
As to `COc1ccc(-c2cc(/C=C/C(=O)c3ccc(OC)c(OC)c3)[nH]n2)cc1`, the growth in test [1] is -32.7% (active); in test [2], -48.4% (active); in test [4], 48.5%; in [10], 32.7%; in test [5] it was 49.3%; in test [6] it was 61%. In addition, the growth is -14.6% (active) in [7] and -0.366% (active) in test [9].
`O=C1CNCCN1`: the growth in [1] is 102%; in [2] it was 98.9%; in [3], 103%; in test [10], 108%; in test [5], 112%; in test [6], 99.7%. Further, the growth was 109% in [7], 100% in [8] and 106% in test [9].
Turning to `COc1cc(-c2cc(-c3nc4cc(Cl)c(Cl)cc4[nH]3)[nH]n2)cc(OC)c1OC`, the growth is 54.5% in test [1]; -7.57% (active) in [2]; 101% in test [4]; 52.5% in test [10]; 104% in test [5]; 87.2% in test [6]. For the same compound, the growth is 52.2% in [7] and 39.1% in test [9].
For `COc1cc(C(=O)/C=C/c2cc(-c3ccc4c(c3)OCO4)n[nH]2)cc(OC)c1OC`, the growth is -25.3% (active) in test [1]; -42.4% (active) in [2]; 57.6% in test [4]; 27.7% in [10]; 60.8% in test [5]; 64.8% in test [6]. The growth is -17.8% (active) in test [7] and -13.5% (active) in test [9].
On to `O=c1c(CNc2ccc(S(=O)(=O)Nc3nccs3)cc2)coc2ccccc12`, for which the growth in [1] was 94.7%; in test [2], 92.1%; in test [4], 92.8%; in test [10], 99.9%; in test [5] it was 102%; in test [6], 101%. The values for the growth in [7] and in [9] were 110% and 102%, respectively.
Regarding `COc1cc2c(cc1OC)C(=O)/C(=C/c1cc(-c3ccc4c(c3)OCO4)n[nH]1)C2`, the growth in [1] was -43.8% (active); in test [2], -46.7% (active); in test [4] it was 37.9%; in test [10], 14.4%; in [5], 33.6%; in test [6] it was 52.7%. Also, the results for the growth in test [7] and in test [9] were -50.4% (active) and -15% (active), respectively.
